In PubChem BioAssay AID1159580 (chemical genetic matrix, 2015):
The campaign covered roughly 5,500 compounds. About 2,000 (36%) were called active. Another 18% or so got no clear call; they are omitted. Cut-off read from the data, not from the text of the source: active = normalized growth mostly below about 0.91 (no sharp cut-off); inconclusive = no clear call, values can overlap the other calls; inactive = mostly above about 0.92. This is one part of the list.

Assay: chemical genetic growth profiling, strain panel (AID 1159580);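 note: tested at 20 µM; growth read once vehicle control cultures reached saturation at 30 °C; 1 = growth at the plate median or of vehicle wells; lower values mean less growth of the strain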
Details: S. cerevisiae deletion strains, growth OD

Measured: normalized growth

CC1CN(S(=O)(=O)c2cccc3cnccc23)CCN1 (stereo not drawn)
inactive: locus YAL040C, strain CLN3, active compounds read low 1.01 | locus YCL061C, strain MRC1 (second series), active compounds read low 1.01 | locus YDR363W, strain ESC2, active compounds read low 1.02 | locus YER002W, strain NOP16, active compounds read low 1 | locus YGR078C, strain PAC10, active compounds read low 1.02 | locus YJR075W, strain HOC1, active compounds read low 0.996 | locus YMR307W, strain GAS1, active compounds read low 0.997 | locus YNL128W, strain TEP1, active compounds read low 1.01 | locus YNL153C, strain GIM3, active compounds read low 1.01 | locus YNL175C, strain NOP13, active compounds read low 1.01 | locus YNL197C, strain WHI3, active compounds read low 1.01 | locus YNL224C, strain SQS1, active compounds read low 1.03 | locus YNL322C, strain KRE1, active compounds read low 0.999 | locus YOR083W, strain WHI5 (second series), active compounds read low 1.02 | locus YPL055C, strain LGE1, active compounds read low 1.02 | locus YPL241C, strain CIN2, active compounds read low 1

NC(=O)c1ccc(N)nc1
inactive: locus YAL021C, strain ccr4, active compounds read low 0.994 | locus YAL026C, strain drs2, active compounds read low 1.01 | locus YAL030W, strain snc1, active compounds read low 0.982 | locus YBR009C, strain hhf1, active compounds read low 0.99 | locus YBR023C, strain chs3, active compounds read low 0.995 | locus YBR171W, strain sec66, active compounds read low 1.02 | locus YBR231C, strain swc5, active compounds read low 0.989 | locus YBR279W, strain paf1, active compounds read low 0.982 | locus YCL011C, strain gbp2, active compounds read low 1 | locus YCL016C, strain dcc1, active compounds read low 1 | locus YCL069W, strain vba3, active compounds read low 1.01 | locus YCR088W, strain abp1, active compounds read low 1.01 | locus YDL005C, strain med2, active compounds read low 0.987 | locus YDL040C, strain nat1, active compounds read low 0.988 | locus YDR001C, strain nth1, active compounds read low 1.01 | locus YDR069C, strain doa4, active compounds read low 0.981 | locus YDR137W, strain rgp1, active compounds read low 1 | locus YDR159W, strain sac3, active compounds read low 0.978 | locus YDR195W, strain ref2 0.942 | locus YDR297W, strain sur2, active compounds read low 0.999 | locus YDR334W, strain swr1, active compounds read low 0.99 | locus YDR335W, strain msn5, active compounds read low 1 | locus YDR392W, strain spt3, active compounds read low 1 | locus YEL003W, strain gim4, active compounds read low 1 | locus YEL037C, strain rad23, active compounds read low 1.01 | locus YEL061C, strain CIN8 (second series), active compounds read low 1 | locus YER015W, strain faa2, active compounds read low 0.997 | locus YER016W, strain bim1, active compounds read low 0.997 | locus YER111C, strain swi4, active compounds read low 1.01 | locus YER155C, strain BEM2 (second series), active compounds read low 1.01 | locus YFR010W, strain ubp6, active compounds read low 1 | locus YGL167C, strain pmr1, active compounds read low 0.999 | locus YGL173C, strain kem1, active compounds read low 0.993 | locus YGL227W, strain vid30, active compounds read low 1.01 | locus YGL240W, strain doc1, active compounds read low 1 | locus YGL253W, strain hxk2, active compounds read low 1.01 | locus YHR013C, strain ard1, active compounds read low 0.979 | locus YHR027C, strain rpn1, active compounds read low 0.998 | locus YHR030C, strain SLT2, active compounds read low 1.03 | locus YHR079C, strain IRE1, active compounds read low 1.02 | locus YHR142W, strain chs7, active compounds read low 1.01 | locus YJL092W, strain hpr5, active compounds read low 1 | locus YJL095W, strain BCK1 (second series), active compounds read low 0.989 | locus YJL095W, strain BCK1, active compounds read low 1.03 | locus YJL115W, strain asf1, active compounds read low 1 | locus YJL129C, strain trk1, active compounds read low 1.01 | locus YJL154C, strain vps35, active compounds read low 0.995 | locus YJL164C, strain tpk1, active compounds read low 0.978 | locus YJL166W, strain qcr8, active compounds read low 1.01 | locus YJR066W, strain TOR1, active compounds read low 0.951 | locus YKL160W, strain elf1, active compounds read low 0.975 | locus YKR026C, strain gcn3, active compounds read low 1.01 | locus YKR091W, strain srl3, active compounds read low 0.997 | locus YLL001W, strain dnm1, active compounds read low 1.01 | locus YLL026W, active compounds read low 0.999 | locus YLL041C, strain sdh2, active compounds read low 1 | locus YLR027C, strain aat2, active compounds read low 1.01 | locus YLR113W, strain HOG1, active compounds read low 1.02 | locus YLR221C, strain rsa3, active compounds read low 0.995 | locus YLR258W, strain gsy2, active compounds read low 1 | locus YLR262C, strain YPT6 (second series), active compounds read low 1.01 | locus YLR320W, strain mms22, active compounds read low 0.995 | locus YLR342W, strain FKS1, active compounds read low 0.996 | locus YLR357W, strain rsc2, active compounds read low 0.967 | locus YLR370C, strain arc18, active compounds read low 1 | locus YLR384C, strain iki3, active compounds read low 0.986 | locus YML120C, strain ndi1, active compounds read low 0.987 | locus YMR058W, strain fet3, active compounds read low 0.999 | locus YMR125W, strain sto1, active compounds read low 1.01 | locus YMR129W, active compounds read low 0.983 | locus YMR205C, strain PFK2, active compounds read low 0.998 | locus YMR231W, strain pep5, active compounds read low 1 | locus YNL071W, strain lat1, active compounds read low 0.99 | locus YNL183C, strain NPR1, active compounds read low 0.961 | locus YNL209W, strain ssb2, active compounds read low 0.996 | locus YNL248C, strain rpa49, active compounds read low 1.01 | locus YNL322C, strain KRE1 (second series), active compounds read low 0.986 | locus YNR049C, strain mso1, active compounds read low 1.01 | locus YOR001W, strain rrp6, active compounds read low 0.997 | locus YOR070C, strain gyp1, active compounds read low 0.993 | locus YOR080W, strain dia2, active compounds read low 0.993 | locus YOR083W, strain WHI5, active compounds read low 1 | locus YOR106W, strain vam3, active compounds read low 1.01 | locus YOR231W, strain MKK1, active compounds read low 1.05 | locus YOR265W, strain rbl2, active compounds read low 0.993 | locus YOR270C, strain vph1, active compounds read low 1.02 | locus YOR290C, strain snf2, active compounds read low 1.01 | locus YPL051W, strain arl3, active compounds read low 0.993 | locus YPL078C, strain atp4, active compounds read low 1 | locus YPL106C, strain sse1, active compounds read low 0.992 | locus YPL240C, strain hsp82, active compounds read low 0.993 | locus YPL256C, strain CLN2, active compounds read low 1.03
